According to the supplement of paper PMC10849652:
About 7,900 targets were measured; listed, in parts, are those with a hit and a random draw of the rest. About 0.6% of all pairs of compound and target were hits.

Columns and labels:
Experiment in all cases: log2 fold change, soluble protein after heating vs DMSO (PISA); higher = thermal stabilisation; K562 cells, 10 uM, 30 min; active = over 0.2 and 3.5 SD of the protein, either way, in both replicates (recomputed)
[1] = compound: CC1=C(C=C(C=C1)NC(=O)C2=CC(=CC=C2)C(C)(C)C#N)NC3=CC4=C(C=C3)N=CN(C4=O)C
Summary of the method: (§1)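 K562 cells at 2×10^6 cells/mL were treated with 10 μM compound for 30 min. Aliquots were heated for 3 min across 48°C-58°C, pooled, and extracted in PBS with 0.5% NP-40 at 4°C; soluble protein was the supernatant after 21,000xg for 90 min. Soluble protein was quantified by TMTpro 16plex LC-MS/MS with channel sums equalised, and reported as log2 fold change in thermal stability against DMSO controls, with values from duplicates.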

[2] = compound: CC1=C(C=C(C=C1)NC(=O)C2=CC(=CC=C2)N(C)C)NC(=O)C3=CC=C(C=C3)O
Summary of the method: as §1

[3] = compound: CC1=CC=C(C=C1)SC2=C3C=C(SC3=CN=C2)C(=O)N
Summary of the method: as §1

[4] = compound: CC1=NC(=CC=C1)C2=C(N=C(N2)C(C)(C)C)C3=CC4=NC=CN=C4C=C3
Summary of the method: as §1

Nexturastat A = compound: CCCCN(Cc1ccc(C(=O)NO)cc1)C(=O)Nc1ccccc1 [Nexturastat A]
Summary of the method: as §1

vemurafenib = compound: CCCS(=O)(=O)Nc1ccc(F)c(C(=O)c2c[nH]c3ncc(-c4ccc(Cl)cc4)cc23)c1F [vemurafenib]
Summary of the method: as §1

[5] = compound: CCCS(=O)(=O)Nc1ccc(F)c(C(=O)c2c[nH]c3ncc(Cl)cc23)c1F
Summary of the method: as §1

[6] = compound: CCCc1cc(C)[nH]c(=O)c1CNC(=O)c1cc(-c2ccnc(N3CCN(C)CC3)c2)cc2c1cnn2C(C)C
Summary of the method: as §1

givinostat = compound: CCN(CC)Cc1ccc2cc(COC(=O)Nc3ccc(C(=O)NO)cc3)ccc2c1 [givinostat]
Summary of the method: as §1

barasertib = compound: CCN(CCCOc1ccc2c(Nc3cc(CC(=O)Nc4cccc(F)c4)[nH]n3)ncnc2c1)CCOP(=O)(O)O [barasertib]
Summary of the method: as §1

[7] = compound: CC[C@@H]1C(=O)N(C)c2cnc(Nc3ccc(C(=O)NC4CCN(C)CC4)cc3OC)nc2N1C1CCCC1
Summary of the method: as §1

volasertib = compound: CC[C@@H]1C(=O)N(C)c2cnc(Nc3ccc(C(=O)N[C@H]4CC[C@H](N5CCN(CC6CC6)CC5)CC4)cc3OC)nc2N1C(C)C [volasertib]
Summary of the method: as §1

[8] = compound: CC[C@H](C)N1C=C(C2=C(C=C(C=C21)C3=CN=C(C=C3)N4CCNCC4)C(=O)NCC5=C(C=C(NC5=O)C)C)C
Summary of the method: as §1

epoxomicin = compound: CC[C@H](C)[C@@H](C(=O)N[C@@H]([C@@H](C)O)C(=O)N[C@@H](CC(C)C)C(=O)[C@]1(CO1)C)NC(=O)[C@H]([C@@H](C)CC)N(C)C(=O)C [epoxomicin]
Summary of the method: as §1

[9] = compound: CCn1c(C(=O)N(C2CC2)C2CC2)cc2c3c(ncn3C)c(Nc3cc(C)n(C)n3)nc21
Summary of the method: as §1

[10] = compound: CCn1cc(-c2ccnc3[nH]c(-c4cccc(CN(C)C)c4)cc23)c(-c2ccc(NC(=O)N(C)C)cc2)n1
Summary of the method: as §1

[11] = compound: CN(C)CC(=O)Nc1ccc2[nH]c(=O)c3ccccc3c2c1
Summary of the method: as §1

rosiglitazone = compound: CN(CCOC1=CC=C(C=C1)C[C@H]2C(=O)NC(=O)S2)C3=CC=CC=N3 (racemic) [rosiglitazone]
Summary of the method: as §1

[12] = compound: CN1C2=C(C3=C1C(=O)N(N=C3)CC4=CC(=CC=C4)N)SC(=C2)S(=O)C
Summary of the method: as §1

[13] = compound: CN1CCC(CNc2ccc3ncc(-c4cccc(OC(F)(F)F)c4)n3n2)CC1
Summary of the method: as §1

Measured: log2 fold change

COX7C (UniProt P15954)
Chain of UniProt P15954 (P15954 whole entry, looked up): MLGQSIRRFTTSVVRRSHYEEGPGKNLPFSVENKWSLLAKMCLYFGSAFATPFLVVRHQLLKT
inactive: [1] -0.057 | [2] -0.187 | [3] -0.01 | [4] 0.088 | Nexturastat A 0.027 | vemurafenib -0.018 | [5] -0.085 | [6] 0.143 | givinostat -0.271 | barasertib 0.061 | [7] 0.035 | volasertib -0.163 | [8] -0.114 | epoxomicin 0.203 | [9] -0.01 | [10] 0.095 | [11] -0.058 | rosiglitazone -0.025 | [12] -0.026 | [13] -0.052

CAVIN1 (UniProt Q6NZI2)
Chain of UniProt Q6NZI2 (Q6NZI2 whole entry, looked up): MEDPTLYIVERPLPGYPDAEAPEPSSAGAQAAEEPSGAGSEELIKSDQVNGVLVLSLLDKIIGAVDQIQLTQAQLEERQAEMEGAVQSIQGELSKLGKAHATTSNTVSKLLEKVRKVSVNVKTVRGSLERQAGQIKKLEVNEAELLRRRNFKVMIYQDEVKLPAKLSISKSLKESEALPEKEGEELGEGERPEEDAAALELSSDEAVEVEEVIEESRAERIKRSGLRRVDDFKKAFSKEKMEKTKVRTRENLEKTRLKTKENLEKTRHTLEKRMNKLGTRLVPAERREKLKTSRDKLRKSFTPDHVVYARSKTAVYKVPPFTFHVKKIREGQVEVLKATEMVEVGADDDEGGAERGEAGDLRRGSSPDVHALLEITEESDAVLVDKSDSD
inactive: [1] 0.024 | [2] -0.066 | [3] -0.051 | [4] -0.027 | Nexturastat A 0.186 | vemurafenib -0.068 | [5] -0.047 | [6] 0.073 | givinostat 0.041 | barasertib -0.058 | [7] 0.072 | volasertib 0.182 | [8] -0.007 | epoxomicin -0.125 | [9] 0.013 | [10] 0.085 | [11] -0.06 | rosiglitazone -0.037 | [12] 0.124 | [13] -0.074

CSNK1A1 (UniProt P48729)
Chain of UniProt P48729 (P48729 whole entry, looked up): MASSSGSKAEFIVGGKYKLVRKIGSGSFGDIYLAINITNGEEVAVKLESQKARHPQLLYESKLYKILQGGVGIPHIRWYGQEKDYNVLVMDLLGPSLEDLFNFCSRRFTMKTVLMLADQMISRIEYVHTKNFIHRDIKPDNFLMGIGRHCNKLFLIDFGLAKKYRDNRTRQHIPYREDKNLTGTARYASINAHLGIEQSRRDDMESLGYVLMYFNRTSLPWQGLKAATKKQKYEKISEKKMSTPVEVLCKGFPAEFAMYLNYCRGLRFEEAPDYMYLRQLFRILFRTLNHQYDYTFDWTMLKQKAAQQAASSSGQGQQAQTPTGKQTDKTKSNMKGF
inactive: [1] -0.021 | [2] 0.03 | [3] -0.006 | [4] -0.12 | Nexturastat A 0.028 | vemurafenib -0.006 | [5] 0 | [6] 0.031 | givinostat 0.037 | barasertib 0 | [7] -0.011 | volasertib -0.117 | [8] 0.057 | epoxomicin 0.046 | [9] -0.016 | [10] 0.008 | [11] -0.179 | rosiglitazone -0.028 | [12] 0.072 | [13] -0.067

COMT (UniProt P21964)
Chain of UniProt P21964 (P21964 whole entry, looked up): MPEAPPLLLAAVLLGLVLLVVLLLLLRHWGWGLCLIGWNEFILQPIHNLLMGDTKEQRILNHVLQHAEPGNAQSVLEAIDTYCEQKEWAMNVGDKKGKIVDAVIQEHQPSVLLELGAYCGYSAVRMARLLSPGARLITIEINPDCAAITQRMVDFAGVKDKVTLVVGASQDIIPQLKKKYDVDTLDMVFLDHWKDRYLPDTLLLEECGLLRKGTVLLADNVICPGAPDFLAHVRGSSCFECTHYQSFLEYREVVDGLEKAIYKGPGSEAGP
inactive: [1] 0.14 | [2] 0.009 | [3] -0.012 | [4] 0.019 | Nexturastat A 0.036 | vemurafenib 0.011 | [5] 0.002 | [6] 0.005 | givinostat 0.144 | barasertib -0.006 | [7] 0.013 | volasertib 0.073 | [8] 0.01 | epoxomicin -0.023 | [9] -0.021 | [10] -0.01 | [11] 0.005 | rosiglitazone 0.039 | [12] -0.11 | [13] 0.142

CELF2 isoform 3 (UniProt O95319)
Chain of UniProt O95319 (O95319 whole entry, looked up): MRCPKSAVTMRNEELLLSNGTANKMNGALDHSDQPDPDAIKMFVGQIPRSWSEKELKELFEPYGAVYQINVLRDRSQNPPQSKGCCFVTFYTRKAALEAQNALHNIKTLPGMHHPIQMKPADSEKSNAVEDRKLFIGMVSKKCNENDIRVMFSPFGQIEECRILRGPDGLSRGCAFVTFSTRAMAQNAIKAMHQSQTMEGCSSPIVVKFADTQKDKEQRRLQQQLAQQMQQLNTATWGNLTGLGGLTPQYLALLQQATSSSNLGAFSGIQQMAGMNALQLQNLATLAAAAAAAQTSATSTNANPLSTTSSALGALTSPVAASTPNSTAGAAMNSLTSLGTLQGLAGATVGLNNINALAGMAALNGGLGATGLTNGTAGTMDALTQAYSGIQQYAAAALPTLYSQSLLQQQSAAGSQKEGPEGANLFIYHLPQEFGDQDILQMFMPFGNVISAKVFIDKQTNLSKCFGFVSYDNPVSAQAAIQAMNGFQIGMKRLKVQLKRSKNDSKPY
inactive: [1] 0.075 | [2] 0.01 | [3] 0.112 | [4] -0.006 | Nexturastat A -0.025 | vemurafenib 0.065 | [5] 0.005 | [6] -0.02 | givinostat -0.008 | barasertib 0.001 | [7] 0.115 | volasertib -0.028 | [8] 0.02 | epoxomicin 0.018 | [9] -0.027 | [10] 0.103 | [11] 0.006 | rosiglitazone -0.049 | [12] -0.04 | [13] 0.111

CETN3 (UniProt O15182)
Chain of UniProt O15182 (O15182 whole entry, looked up): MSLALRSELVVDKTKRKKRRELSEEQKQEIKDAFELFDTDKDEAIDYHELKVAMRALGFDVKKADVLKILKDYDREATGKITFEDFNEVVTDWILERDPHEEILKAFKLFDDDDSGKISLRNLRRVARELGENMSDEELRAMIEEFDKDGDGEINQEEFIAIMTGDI
inactive: [1] 0.001 | [2] 0.012 | [3] -0.099 | [4] -0.102 | Nexturastat A -0.01 | vemurafenib -0.056 | [5] -0.164 | [6] -0.116 | givinostat 0.008 | barasertib 0.043 | [7] 0.037 | volasertib -0.028 | [8] 0.006 | epoxomicin 0.042 | [9] 0.032 | [10] -0.014 | [11] -0.043 | rosiglitazone 0.032 | [12] -0.013
active: [13] -0.287

CASTOR2 (UniProt A6NHX0)
Chain of UniProt A6NHX0 (A6NHX0 whole entry, looked up): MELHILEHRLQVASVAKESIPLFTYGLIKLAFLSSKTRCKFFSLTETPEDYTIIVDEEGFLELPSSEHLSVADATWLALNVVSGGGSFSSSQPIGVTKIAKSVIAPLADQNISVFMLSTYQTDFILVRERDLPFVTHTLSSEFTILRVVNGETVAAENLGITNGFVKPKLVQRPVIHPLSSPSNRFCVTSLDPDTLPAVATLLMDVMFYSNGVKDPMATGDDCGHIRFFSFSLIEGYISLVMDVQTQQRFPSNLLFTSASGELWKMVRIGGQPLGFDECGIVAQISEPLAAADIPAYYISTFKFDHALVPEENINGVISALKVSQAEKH
active: [5] -0.465
inactive: [1] -0.015 | [2] -0.01 | [3] 0.037 | [4] 0.033 | Nexturastat A -0.085 | vemurafenib 0.046 | [6] -0.021 | givinostat 0.041 | barasertib 0.01 | [7] 0.025 | volasertib 0.254 | [8] -0.042 | epoxomicin 0.061 | [9] -0.024 | [10] 0.123 | [11] -0.035 | rosiglitazone 0.034 | [12] -0.022 | [13] 0.066

CCZ1 (UniProt P86791)
active: [13] -0.256
inactive: [1] -0.005 | [2] -0.029 | [3] 0.014 | [4] 0.035 | Nexturastat A 0.009 | vemurafenib 0.024 | [5] 0.011 | [6] -0.029 | givinostat 0.028 | barasertib -0.011 | [7] -0.199 | volasertib -0.113 | [8] -0.005 | epoxomicin 0.013 | [9] -0.011 | [10] 0.028 | [11] -0.002 | rosiglitazone 0.025 | [12] -0.002

CHMP4B (UniProt Q9H444)
Chain of UniProt Q9H444 (Q9H444 whole entry, looked up): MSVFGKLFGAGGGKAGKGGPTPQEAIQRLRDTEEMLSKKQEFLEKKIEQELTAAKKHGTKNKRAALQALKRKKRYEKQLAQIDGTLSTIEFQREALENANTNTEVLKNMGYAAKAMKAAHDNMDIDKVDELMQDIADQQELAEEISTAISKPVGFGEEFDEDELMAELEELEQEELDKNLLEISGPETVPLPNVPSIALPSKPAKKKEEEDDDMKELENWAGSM
inactive: [1] 0.181 | [2] 0.008 | [3] -0.073 | [4] 0.007 | Nexturastat A -0.04 | vemurafenib -0.036 | [5] -0.126 | [6] -0.02 | givinostat -0.061 | barasertib 0.001 | [7] -0.05 | volasertib 0.062 | [8] -0.044 | epoxomicin -0.008 | [9] 0.043 | [10] -0.065 | [11] -0.053 | rosiglitazone -0.031 | [12] -0.057 | [13] -0.033

CPT1A (UniProt P50416)
Chain of UniProt P50416 (P50416 whole entry, looked up): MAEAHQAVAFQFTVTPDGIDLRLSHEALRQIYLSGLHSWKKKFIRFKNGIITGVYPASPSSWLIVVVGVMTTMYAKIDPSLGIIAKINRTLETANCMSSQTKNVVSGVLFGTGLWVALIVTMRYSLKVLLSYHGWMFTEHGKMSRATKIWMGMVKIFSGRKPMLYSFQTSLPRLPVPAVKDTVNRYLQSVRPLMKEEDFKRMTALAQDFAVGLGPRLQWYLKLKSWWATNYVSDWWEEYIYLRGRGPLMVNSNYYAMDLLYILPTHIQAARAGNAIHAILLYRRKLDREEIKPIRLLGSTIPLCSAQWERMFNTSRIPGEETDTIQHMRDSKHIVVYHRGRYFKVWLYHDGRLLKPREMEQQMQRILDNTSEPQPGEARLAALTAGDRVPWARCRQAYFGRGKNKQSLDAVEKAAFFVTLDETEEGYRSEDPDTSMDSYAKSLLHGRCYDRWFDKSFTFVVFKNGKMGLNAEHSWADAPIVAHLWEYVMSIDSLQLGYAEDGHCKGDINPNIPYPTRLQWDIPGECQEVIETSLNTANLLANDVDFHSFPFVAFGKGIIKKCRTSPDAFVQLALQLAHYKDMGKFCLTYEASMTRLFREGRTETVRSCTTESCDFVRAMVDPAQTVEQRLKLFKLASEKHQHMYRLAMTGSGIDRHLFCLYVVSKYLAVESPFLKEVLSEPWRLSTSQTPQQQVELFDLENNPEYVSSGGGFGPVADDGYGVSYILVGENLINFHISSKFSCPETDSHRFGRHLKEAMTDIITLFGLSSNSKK
inactive: [1] 0.069 | [2] -0.077 | [3] -0.054 | [4] -0.114 | Nexturastat A 0.083 | vemurafenib 0.11 | [5] 0.022 | [6] 0.09 | givinostat 0.048 | barasertib 0.01 | [7] -0.048 | volasertib -0.047 | [8] 0.045 | epoxomicin -0.003 | [9] -0.076 | [10] -0.064 | [11] 0.013 | rosiglitazone 0.025 | [12] -0.053
active: [13] 0.333

CDC42BPA isoform 6 (UniProt Q5VT25)
active: volasertib -0.86
inactive: [1] 0.151 | [2] -0.079 | [3] 0.01 | [4] -0.015 | Nexturastat A 0.123 | vemurafenib 0.004 | [5] 0.141 | [6] -0.013 | givinostat 0.051 | barasertib 0.04 | [7] -0.021 | [8] 0.053 | epoxomicin 0.001 | [9] 0.002 | [10] 0 | [11] 0.042 | rosiglitazone 0.026 | [12] 0.078 | [13] -0.359

CLCN3 (UniProt P51790)
Chain of UniProt P51790 (P51790 whole entry, looked up): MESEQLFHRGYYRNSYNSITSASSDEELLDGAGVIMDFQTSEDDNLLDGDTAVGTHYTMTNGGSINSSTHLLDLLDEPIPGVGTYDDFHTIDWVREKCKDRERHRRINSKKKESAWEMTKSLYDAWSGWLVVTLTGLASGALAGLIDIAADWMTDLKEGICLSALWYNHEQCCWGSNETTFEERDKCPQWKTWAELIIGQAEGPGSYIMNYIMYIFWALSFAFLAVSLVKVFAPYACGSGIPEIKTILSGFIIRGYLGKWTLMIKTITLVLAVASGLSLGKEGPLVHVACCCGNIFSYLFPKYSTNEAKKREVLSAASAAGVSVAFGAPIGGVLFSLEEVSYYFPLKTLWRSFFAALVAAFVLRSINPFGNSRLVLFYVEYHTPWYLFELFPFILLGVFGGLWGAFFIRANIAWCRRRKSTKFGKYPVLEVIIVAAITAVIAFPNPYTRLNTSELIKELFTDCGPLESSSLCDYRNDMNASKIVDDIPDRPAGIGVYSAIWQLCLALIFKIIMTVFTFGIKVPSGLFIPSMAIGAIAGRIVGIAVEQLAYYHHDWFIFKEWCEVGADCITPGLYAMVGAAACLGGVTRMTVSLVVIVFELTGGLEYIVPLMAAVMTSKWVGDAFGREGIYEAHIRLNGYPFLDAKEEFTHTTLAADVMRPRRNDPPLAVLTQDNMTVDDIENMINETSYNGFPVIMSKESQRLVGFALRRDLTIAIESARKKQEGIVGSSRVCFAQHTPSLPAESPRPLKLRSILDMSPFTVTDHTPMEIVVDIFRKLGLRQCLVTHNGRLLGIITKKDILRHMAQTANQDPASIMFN
active: Nexturastat A -0.313
inactive: [1] -0.03 | [2] 0.046 | [3] 0.015 | [4] 0.034 | vemurafenib 0.014 | [5] 0.009 | [6] -0.107 | givinostat 0.02 | barasertib 0.053 | [7] 0.036 | volasertib -0.095 | [8] -0.037 | epoxomicin -0.015 | [9] 0.013 | [10] 0.065 | [11] 0.011 | rosiglitazone -0.018 | [12] -0.051 | [13] -0.213

COX6B1 (UniProt P14854)
Chain of UniProt P14854 (P14854 whole entry, looked up): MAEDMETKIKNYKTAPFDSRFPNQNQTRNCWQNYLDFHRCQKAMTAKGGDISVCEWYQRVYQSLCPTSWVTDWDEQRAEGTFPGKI
inactive: [1] -0.006 | [2] -0.144 | [3] 0.136 | [4] 0.016 | Nexturastat A -0.001 | vemurafenib 0.015 | [5] -0.005 | [6] -0.069 | givinostat -0.025 | barasertib 0.085 | [7] 0.036 | volasertib 0.023 | [8] -0.013 | epoxomicin 0.333 | [9] 0.046 | [10] -0.014 | [11] -0.081 | rosiglitazone 0.013 | [12] -0.054 | [13] 0.038

CDC37L1 (UniProt Q7L3B6)
Chain of UniProt Q7L3B6 (Q7L3B6 whole entry, looked up): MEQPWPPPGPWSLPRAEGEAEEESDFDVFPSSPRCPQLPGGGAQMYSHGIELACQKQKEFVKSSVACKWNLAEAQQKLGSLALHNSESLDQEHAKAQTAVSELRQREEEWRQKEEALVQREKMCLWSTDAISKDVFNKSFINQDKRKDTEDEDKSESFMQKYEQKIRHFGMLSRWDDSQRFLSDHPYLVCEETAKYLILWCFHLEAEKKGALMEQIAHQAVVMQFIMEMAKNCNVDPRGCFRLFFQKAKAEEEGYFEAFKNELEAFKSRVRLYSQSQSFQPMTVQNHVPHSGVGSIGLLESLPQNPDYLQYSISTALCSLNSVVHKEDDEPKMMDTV
inactive: [1] 0.035 | [2] 0.001 | [3] -0.054 | [4] -0.021 | Nexturastat A -0.028 | vemurafenib -0.008 | [5] 0.019 | [6] 0.063 | givinostat 0.044 | barasertib 0.063 | [7] -0.14 | volasertib -0.199 | [8] 0.059 | epoxomicin 0.029 | [9] 0.02 | [10] 0.091 | [11] -0.054 | rosiglitazone 0.005 | [12] 0.001 | [13] -0.048

CNOT7 (UniProt Q9UIV1)
Chain of UniProt Q9UIV1 (Q9UIV1 whole entry, looked up): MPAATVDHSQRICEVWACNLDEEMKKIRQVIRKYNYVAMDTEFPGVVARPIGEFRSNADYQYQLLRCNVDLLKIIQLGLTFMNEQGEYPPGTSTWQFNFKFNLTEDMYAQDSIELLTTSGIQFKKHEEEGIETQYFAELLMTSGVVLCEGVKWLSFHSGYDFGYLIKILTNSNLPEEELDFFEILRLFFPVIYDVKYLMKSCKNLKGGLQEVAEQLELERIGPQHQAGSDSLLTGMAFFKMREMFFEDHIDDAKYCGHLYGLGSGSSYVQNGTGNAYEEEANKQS
inactive: [1] 0.046 | [2] -0.043 | [3] 0.075 | [4] 0.014 | Nexturastat A 0.048 | vemurafenib -0.068 | [5] 0.053 | [6] -0.011 | givinostat -0.026 | barasertib 0.004 | [7] -0.086 | [8] -0.049 | epoxomicin -0.053 | [9] -0.16 | [10] -0.052 | [11] -0.121 | rosiglitazone -0.04 | [12] 0.021 | [13] -0.082
active: volasertib -0.305
